RORgamma inh = inhibitors of mouse ROR gamma transcriptional activity; P51450; Drosophila S2 Gal4-RORgamma UAS-luciferase reporter, 20 h; Potency, µM (highest dose often 53.6 µM), actives largely listed as inhibitors; actives 5.4% (n = 310,000); AID 2551; also: nearly all actives have a fitted effect of over 60% in size
Target sequence (P51450 whole entry, looked up, the tested form may be a part): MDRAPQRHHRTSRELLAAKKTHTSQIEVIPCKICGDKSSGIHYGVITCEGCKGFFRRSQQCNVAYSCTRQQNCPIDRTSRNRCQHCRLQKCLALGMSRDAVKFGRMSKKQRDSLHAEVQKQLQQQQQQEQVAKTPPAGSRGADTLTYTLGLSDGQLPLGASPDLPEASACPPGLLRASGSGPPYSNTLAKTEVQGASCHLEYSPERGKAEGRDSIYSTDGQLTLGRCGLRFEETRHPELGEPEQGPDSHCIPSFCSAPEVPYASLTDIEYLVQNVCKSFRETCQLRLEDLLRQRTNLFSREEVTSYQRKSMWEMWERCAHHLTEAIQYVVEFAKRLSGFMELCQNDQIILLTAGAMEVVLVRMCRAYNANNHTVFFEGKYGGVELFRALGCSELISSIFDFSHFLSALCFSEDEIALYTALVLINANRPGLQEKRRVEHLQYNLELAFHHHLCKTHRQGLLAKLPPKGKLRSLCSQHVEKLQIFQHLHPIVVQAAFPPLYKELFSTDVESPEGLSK
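Using a luciferase readout, inhibitors were identified by reduced reporter activity in Drosophila cells coexpressing a copper-inducible Gal4–ROR gamma fusion and UAS-driven Photinus luciferase, incubated 20 hr after 700 uM copper sulfate.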
ELG1 DNA repair = ELG1-dependent DNA repair inhibition; HEK293T ELG1-luciferase reporter, luminescence, 16 h; DNA damage induced by 5-fluorouridine; Potency, µM (doses to about 46.1 µM), usual class: inhibitors; actives 2.3% (n = 330,000); AID 504467; also: nearly all actives have a fitted effect of over 55% in size
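Luminescence from the luciferase reporter, measured 30 min after ONE-Glo reagent at room temperature, was the read-out. Beforehand, 2,000 cells per well were exposed for 16 hr at 37 °C to 5-fluorouridine together with compound or vehicle.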
SW480 rereplic = induces DNA re-replication in SW480 colon adenocarcinoma cells | actives 1.8% (n = 340,000) | SW480 DNA re-replication, Hoechst DNA content imaging, 48 h | Potency, µM (titrated, usually from 46.1 µM), most hits filed as activators; also: nearly all actives have a fitted effect of over 55% in size
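Treated cells incubate 48 hr (37 C, 5% CO2), are stained 40 min with Hoechst, and nuclear fluorescence is enumerated; a rise in nuclei with high DNA signal marks re-replication.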
MCF10A rerep = DNA re-replication induction in MCF 10a cells; Potency, µM (top dose mostly 46.1 µM), actives largely listed as activators; MCF 10A DNA re-replication, Hoechst nuclear intensity, 48 h; actives 2.9% (n = 350,000); also: nearly all actives have a fitted effect of over 50% in size
Gal4-VP16 FLuc = counter-screen for ROR gamma inhibitors: Gal4-VP16 reporter; AID 2546; actives 3.5% (n = 310,000); Drosophila S2 Gal4-VP16 UAS-luciferase, luminescence, 20 h; Potency, µM (series often up to 53.6 µM), actives largely listed as inhibitors;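 also: Gal4-VP16 expression switched on by copper sulfate through the metallothionein promoter; nearly all actives have a fitted effect of over 50% in size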
Of the large screens only hits and unclear results are named; the others gave an inactive call. An excerpt weighted towards active compounds, which were near 10% of everything screened. Calls follow the shape of the dose curve; as a rule, active = well fitted curve in the direction sought with a large enough effect; inconclusive = small, poorly fitted or top-dose-only effect, or another doubt; inactive = no such curve, though single readings can be large; an effect the other way counts as inactive or inconclusive.

O=C(Nc1ccc(F)cc1F)C1CCCN1S(=O)(=O)c1ccc(-c2ccc(=O)[nH]n2)s1 (stereo unspecified)	ELG1 DNA repair inconclusive
O=C(Nc1ccc(NC(=O)C2CC2)cc1)c1cccs1	ELG1 DNA repair inconclusive
Cc1cc(NC(=O)COC(=O)CCS(=O)(=O)c2cc(Cl)ccc2Cl)no1	MCF10A rerep 20.6µM
COc1ccc(/C=N/NC(=O)C[n+]2ccccc2)c(OC)c1OC	none
N#Cc1cn(CCOc2ccccc2F)c2ccccc12	ELG1 DNA repair inconclusive
CSC1=C(C#N)C(c2ccccc2)C(C(C)=O)=C(C)N1 (stereo unspecified)	none
CC(=O)Nc1ccc(N2C(C(C)=O)=NN(c3ccccc3)C2c2cccs2)cc1 (stereo unspecified)	RORgamma inh inconclusive, MCF10A rerep inconclusive
O=S(=O)(Nc1ccc(-c2csc(-c3ccccc3)n2)cc1)c1ccc(F)cc1	RORgamma inh inconclusive, MCF10A rerep 16µM, Gal4-VP16 FLuc inconclusive
CC(=O)N1CCN(C(=S)NCCc2ccccc2)CC1	none
O=C(N/N=C/c1ccc2c(c1)OCO2)c1cc(-c2ccncc2)nc2ccccc12	SW480 rereplic 16µM, MCF10A rerep 5.8µM
CC(SC(C)C(=O)NN=Cc1ccc(F)cc1)C(=O)NN=Cc1ccc(F)cc1 (stereo unspecified)	none (no result: RORgamma inh, ELG1 DNA repair, Gal4-VP16 FLuc)
C[Se]CCC(N)C(=O)O (stereo unspecified)	none (no result: ELG1 DNA repair)
CCC(=NCc1ccco1)c1c(C(F)(F)F)[nH]n(-c2nc3ccccc3s2)c1=O	RORgamma inh inconclusive, ELG1 DNA repair inconclusive
CC(=O)C1=C(C)NC(SCC(=O)Nc2nccs2)=C(C#N)C1c1ccccc1Cl (stereo unspecified)	RORgamma inh inconclusive, SW480 rereplic 6.5µM, MCF10A rerep 1.8µM, Gal4-VP16 FLuc inconclusive
Cc1cccc(-n2c(O)c(C=Nc3cc(O)ccc3C)c3ccccc3c2=O)n1	RORgamma inh 11.2µM
CCNc1sc(C(=O)c2cccs2)c(N)c1-c1nc2ccccc2s1	RORgamma inh inconclusive, ELG1 DNA repair inconclusive, SW480 rereplic 0.82µM, MCF10A rerep inconclusive, Gal4-VP16 FLuc 7.9µM
C/C(=N\NC(=O)c1cccs1)C(C)(C)C	RORgamma inh 13µM, ELG1 DNA repair inconclusive, SW480 rereplic inconclusive, Gal4-VP16 FLuc inconclusive
O=C(Nc1ccc(OC(F)F)c(Cl)c1)C(c1ccccc1)c1ccccc1	RORgamma inh inconclusive, MCF10A rerep 2.3µM, Gal4-VP16 FLuc inconclusive
CCCCNC(=O)N1CCc2ccccc2C1	ELG1 DNA repair inconclusive, SW480 rereplic 23.1µM
CCc1cc(OCCCSc2nc(C)cc(=O)[nH]2)ccc1Cl	RORgamma inh inconclusive, ELG1 DNA repair inconclusive, Gal4-VP16 FLuc 8.91µM
Cc1ccccc1Oc1nc2c(C)cccn2c(=O)c1/C=C(\C#N)C(=O)Nc1c(C)n(C)n(-c2ccccc2)c1=O	SW480 rereplic inconclusive, MCF10A rerep 21µM, Gal4-VP16 FLuc inconclusive
Cc1cc(C)c(C(=O)N2CCCC(N3CCN(c4ccc(F)cc4)CC3)C2)o1 (stereo unspecified)	none
Nn1cnnc1SCC(=O)N(C1CCCCC1)C1CCCCC1	none
CCCCN(C(=O)CSc1n[nH]c(-c2ccc(C)cc2)n1)c1c(N)n(CCCC)c(=O)[nH]c1=O	none (no result: RORgamma inh, Gal4-VP16 FLuc)
CCOc1ccc2nc(NC(=O)C3CCCO3)sc2c1 (stereo unspecified)	none
O=C1CCC(=O)N1Cc1c(Cl)cccc1Cl	none
C=CCNc1nc(-c2ccccc2)c(C(=O)OCC)cc1C#N	ELG1 DNA repair inconclusive, SW480 rereplic inconclusive, MCF10A rerep 15µM
COCCCNC(=O)c1c(N)n(/N=C/c2cccs2)c2nc3ccccc3nc12	ELG1 DNA repair inconclusive, SW480 rereplic 7.3µM, MCF10A rerep inconclusive
CC(C)CN1C(=O)/C(=C/c2cccs2)NC1=S	RORgamma inh 5.01µM, Gal4-VP16 FLuc 7.08µM
O=C(NCCc1csc(-c2cccnc2)n1)c1ccc(Cl)cc1	RORgamma inh inconclusive, SW480 rereplic inconclusive, MCF10A rerep 12µM
c1cc(-c2cn(C[C@H]3CC[C@@H]([C@@H]4CC[C@H](Cn5cc(-c6ccsc6)nn5)O4)O3)nn2)cs1	RORgamma inh inconclusive, SW480 rereplic inconclusive
CCNC(=O)CN(c1ccc(Br)c(C)c1)S(C)(=O)=O	none
Cc1ccc(NC(=S)Nn2cnnc2)c(C)c1	none (no result: SW480 rereplic, MCF10A rerep)
Cc1ccc(-n2c(=O)c3cc4c(=O)n(-c5ccc(C)c(C)c5)c(=O)c4c(C(=O)c4ccc(C(=O)O)cc4)c3c2=O)cc1C	MCF10A rerep inconclusive
COc1cc(OC)c(C=CC(=O)c2ccccc2O)c(OC)c1	SW480 rereplic inconclusive (no result: RORgamma inh, ELG1 DNA repair, Gal4-VP16 FLuc)
Cc1nc(N2CCOCC2)nc(Oc2ccccc2F)c1[N+](=O)[O-]	ELG1 DNA repair inconclusive
O=C(N=Nc1c(O)[nH]c2ccccc12)Nc1ccccc1	none (no result: RORgamma inh, ELG1 DNA repair, Gal4-VP16 FLuc)
COc1cccc(-c2nn(C)c3sc(C(=O)NCc4ccc(C)o4)cc23)c1	ELG1 DNA repair inconclusive, SW480 rereplic inconclusive, MCF10A rerep inconclusive, Gal4-VP16 FLuc 20µM
CC1=NN(c2nc(-c3ccc(Cl)cc3)cs2)C(=O)C1	RORgamma inh 10µM, MCF10A rerep inconclusive, Gal4-VP16 FLuc inconclusive
O=C(CCn1cnc(-c2ccccc2)c1-c1ccccc1)N/N=C/c1ccccc1O	RORgamma inh inconclusive, SW480 rereplic 9.2µM, MCF10A rerep 4.6µM, Gal4-VP16 FLuc 2.8µM
CCCC[n+]1ccn(-c2nc3ccccc3nc2[N-]S(=O)(=O)c2ccccc2)c1	SW480 rereplic inconclusive, MCF10A rerep inconclusive
N#CC1(C#N)CC(C=O)=C(N)C1(C#N)CC(=O)C12CC3CC(CC(C3)C1)C2 (stereo unspecified)	ELG1 DNA repair 16µM, SW480 rereplic inconclusive, MCF10A rerep 18µM, Gal4-VP16 FLuc inconclusive
Cc1cc(OCC(=O)Nc2ccc3oc(-c4ccncc4)nc3c2)ccc1Cl	none (no result: ELG1 DNA repair)
COc1ccc(NC(=O)C(=O)NCC2CCCN2S(=O)(=O)c2cc(C)ccc2C)cc1 (stereo unspecified)	ELG1 DNA repair inconclusive, SW480 rereplic 16µM, MCF10A rerep inconclusive (no result: RORgamma inh, Gal4-VP16 FLuc)
CC(C)(C)S(=O)(=O)c1ccc2nc3c(n2c1)CCCC3	none
C=CCN(CC=C)C(=S)NC(=O)c1ccc(OC)c(Br)c1	RORgamma inh 0.28µM, Gal4-VP16 FLuc 0.71µM
CCC(=O)c1ccc(N2CCN(C(=O)Cc3ccccc3)CC2)c(F)c1	RORgamma inh inconclusive, Gal4-VP16 FLuc inconclusive
NC(=O)c1cc(N2C(=O)C=CC2=O)ccc1Cl	RORgamma inh 7.1µM, SW480 rereplic inconclusive, MCF10A rerep 18µM, Gal4-VP16 FLuc 7.1µM
CC(=O)Oc1ccc(C(=O)Nc2ccccc2NC(=O)c2ccc(OC(C)=O)cc2)cc1	none
CCOc1ccc(NC(=S)N(Cc2ccc(Cl)cc2)Cc2ccco2)cc1	RORgamma inh 13µM, Gal4-VP16 FLuc inconclusive
O=C(Nc1ccnn1C1CCN(Cc2cccc(OCCO)c2)CC1)c1cccc(F)c1	none
CC(=O)c1ccc(N2CCN(C(=O)c3cccs3)C(C)C2)c(F)c1 (stereo unspecified)	RORgamma inh inconclusive, ELG1 DNA repair inconclusive

Screening data as filed in PubChem.
